SMARCA2 act = SMARCA2 (BRM) function activators, primary screen, cell-based, luminescence, high throughput. MG213 cells, MMTV-luciferase reporter, dexamethasone, overnight. activation, % at 9.1 µM. 370,000 tested, 1% active; in the data active means activation above about 7.8%;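 further: 0% = vehicle wells and 100% = reference activator wells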
MITF act = activators of MITF-driven TRPM1 promoter reporter, primary screen, cell-based, SK-MEL-5, luciferase, single point; SK-MEL-5 TRPM1-promoter luciferase, 24 h; % of positive control, neutral wells = 0; activation, % at 12.5 µM; 300,000 tested, 0.75% active;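 active means mean activation of at least 80% with every replicate also reaching 80%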;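 further: 0% = neutral control wells and 100% = parthenolide positive control wells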
FGF22 binding = binders of human FGF22 protein, primary screen, FGF22 synaptogenesis inhibitor project, biophysical, thermal shift, single point; AID 651658, 2012; 340,000 tested, 1.5% active; recombinant FGF22 thermal shift, SYPRO orange fluorescence; percent of sucrose octasulfate shift, DMSO zero; Fibroblast growth factor 22 (Homo sapiens), Q9HCT0; activity (Tm shift, normalised), % at 9.99 µM;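 active means mean Tm shift, scaled 0 neutral to 100 positive control, at about 1.3% or above, every replicate too, limit read from the data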
Target sequence (Q9HCT0 whole entry, looked up): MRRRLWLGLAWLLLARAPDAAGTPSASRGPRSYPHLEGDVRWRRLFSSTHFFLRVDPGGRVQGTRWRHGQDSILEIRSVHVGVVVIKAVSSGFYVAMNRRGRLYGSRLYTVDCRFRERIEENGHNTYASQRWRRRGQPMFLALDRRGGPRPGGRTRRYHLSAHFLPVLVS
esBAF inh = Bmi1 luciferase reporter increase in mESCs, primary screen, esBAF inhibitor project, mouse ES cells, Bmi1 luciferase knock-in, single point | reporter increase, % at 12.5 µM | 24 h; 100% = twice the neutral-well signal | 350,000 tested, 2% active | AID 602393, 2012; in the data active means activation above about 40%;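 further: 0% = median of the plate's neutral control wells and 100% = double that signal; a rise in the Bmi1 reporter signal indicates esBAF inhibition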
Wnt act = Wnt/beta-catenin pathway activators, primary screen, cell-based, plate reader, single point | Wnt/beta-catenin reporter cell assay, activator | activation, % at 9.35 µM | 300,000 tested, 1.2% active; in the data active means activation above about 30%, passing the limit was not always enough;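 further: 0% = neutral control wells and 100% = positive control wells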
MLL AF4-AF9 inh = inhibitors of AF4 peptide binding to AF9, primary screen, biochemical, AlphaScreen, biotin-AF4 peptide, FLAG-AF9, single point | Protein AF-9 (Homo sapiens), P42568 | inhibition, % at 10 µM | 350,000 tested, 0.47% active | AID 651704, 2012;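 active means every replicate reaching a set inhibition limit, whatever the replicate mean, cut at about 25% in these data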;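 further: 0% = plate neutral control median and 100% = total signal loss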
SMARCA2 conf = SMARCA2 (BRM) function activators, confirmation, cell-based, luminescence, triplicate; shares compounds with SMARCA2 act; MG213 cells, MMTV-luciferase with dexamethasone, overnight; MG213 cells expressing E1A, Rb sequestered; DMSO wells 0%, reference activator 100%; activation, % at 9.1 µM; 3,500 tested, 30% active; AID 652260, 2013;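 active means activation above its plate's cutoff, the mean activation of tested wells plus 3 SD, cut at about 7.9% in these data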
GAL4-VP16 Luc = GAL4-VP16 luciferase reporter activation, counter-screen for SMARCA2 (BRM) activator project, cell-based, pG5luc, luminescence, high throughput | activation, % at 9.1 µM | HEK293 GAL4-VP16 pG5luc reporter; scaled: DMSO wells 0%, SAHA wells 100% | shares compounds with SMARCA2 act | 3,500 tested, 41% active | AID 686939, 2013;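 active means activation above the solvent-only control well mean plus 3 SD, averaged across control plates, cut at about 5.2% in these data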
* hit, by the source's call; ? = inconclusive; . = no result given; ! = repeats disagree. An excerpt weighted towards active compounds, which were near 4.3% of everything screened.

SMILES | SMARCA2 act | MITF act | FGF22 binding | esBAF inh | Wnt act | MLL AF4-AF9 inh | SMARCA2 conf | GAL4-VP16 Luc
COCC(=O)N1CC(=O)N2[C@H](CO)[C@@H](c3ccc(Br)cc3)[C@H]2C1 | . | . | 0 | . | . | -2 | . | .
CCCC(=O)Nc1ccc2c(c1)C(=O)N(C)[C@H]1CC[C@H](CC(=O)OC)O[C@@H]1CO2 | . | . | . | . | . | -18 | . | .
CCCCCCCC(=O)O | 1 | 5 | 0 | -3 | -2 | -3 | . | .
O=C(OCc1cccc(F)c1)c1ccc2c(c1)-c1ccccc1C2=O | 0 | 68 | . | -1 | -3 | . | . | .
CS(=O)(=O)N1CCCCN2[C@H](C1)[C@H](c1ccc(-c3cccc(C#N)c3)cc1)[C@@H]2CO | . | . | . | -3 | . | . | . | .
CCCc1cc(C(=O)NCc2ccccc2)no1 | -2 | . | 0 | 23 | 5 | 2 | . | .
CC1(C(=O)OCc2cc(=O)n3cc(Br)ccc3n2)CC1(Cl)Cl (stereo not drawn) | 10* | ? | 42 | 83* | 6 | 4 | 9.4* | 13*
COc1cc(OC)c(C(=O)O/N=C(\N)c2ccccc2)cc1OC | 8.6* | 29 | 0 | 32 | 8 | 1 | 3 | 2
C[C@@H]1CCCCO[C@@H](CN(C)C)[C@@H](C)CN([C@@H](C)CO)C(=O)c2cc(NC(=O)CCC(F)(F)F)ccc2O1 | . | . | 0 | -2 | . | -3 | . | .
CCCCc1ccc(NC(=O)CC(C)C)cc1 | 9.7* | 62 | 1 | 48* | -10 | -1 | 4 | 4
O=C(C1CCC1)N1CC2(C1)[C@@H](c1ccccc1)[C@@H](CO)N2Cc1ccc(Cl)cc1 | . | . | . | . | . | 4 | . | .
O=C1NC(=Nc2ccccc2)S/C1=C\c1cccs1 | 13* | 53 | 0 | . | 25 | -1 | 15* | 6.8*
Cc1ccc(S(=O)(=O)N(C)C[C@@H]2Oc3ccc(NS(=O)(=O)c4c(C)noc4C)cc3C(=O)N([C@@H](C)CO)C[C@@H]2C)cc1 | . | . | 0 | 2 | . | -5 | . | .
O=C([C@@H]1[C@@H](CO)[C@@H]2Cn3c(cccc3=O)[C@H]1N2CCC(F)(F)F)N1CCCCC1 | . | . | 0 | 2 | . | 0 | . | .
CN(C)c1nn2c(-c3ccccc3)nnc2o1 | 8.8* | . | 43* | -2 | -1 | 2 | 0 | 3
CCc1cccc(NC(=O)Nc2ccc3c(c2)OCO3)c1 | -2 | 37 | . | 25 | 10 | . | . | .
Cc1cc(NC(=O)CSc2nc3ccccc3cc2C#N)no1 | 2 | 60 | 0 | 34 | 9 | -3 | . | .
Fc1cccc(C2NN=C(c3ccccc3)S2)c1 (stereo not drawn) | 12* | 1 | 44* | -18 | -9 | -1 | 14* | 13*
N#C[C@H]1[C@@H](c2ccccc2)[C@H](CO)N1S(=O)(=O)Cc1ccccc1 | . | . | 0 | -4 | . | -2 | . | .
CC(C)C#Cc1cnc2c(c1)C(=O)N([C@@H](C)CO)C[C@@H](C)[C@@H](CN(C)C(=O)CC1CC1)O2 | . | . | . | . | . | -7 | . | .
NS(=O)(=O)c1ccc2nc(NC(=O)c3ccc(Br)o3)sc2c1 | 8.3* | 75 | 0 | . | 3 | -3 | 1 | 4
Cc1occc1C(=O)N/N=C/c1cnn(C)c1C | 8.8* | 46 | . | 35 | 19 | . | 4 | 5
COc1ccc(C2=Nc3ccccc3N(C(=O)c3ccncc3)C2C(=O)NC(C)(C)C)cc1 (stereo not drawn) | 16* | . | 0 | . | 13 | 3 | -2 | 1
COc1ccc(C2C(C#N)=C(N)N(c3cccnc3)C3=C2C(=O)CC(C)(C)C3)cc1OC (stereo not drawn) | 9.2* | -4 | 0 | . | -1 | 0 | 1 | 2
Nc1nn(-c2ccccc2)c(N)c1N=Nc1ccccc1 | 15* | 31 | . | . | 26 | . | 7 | 27*
SMILES | SMARCA2 act | MITF act | FGF22 binding | esBAF inh | Wnt act | MLL AF4-AF9 inh | SMARCA2 conf | GAL4-VP16 Luc
Cc1nc2ccc([N+](=O)[O-])cc2[nH]1 | -1 | 10 | . | . | -1 | -14 | . | .
COc1ccc(Cc2nc3ccc(C(=O)NCc4cc(C)no4)cc3o2)cc1 | 10* | 91* | 0 | 65* | 7 | 0 | 2 | 5.7*
Cc1noc(C)c1S(=O)(=O)Nc1ccc2c(c1)C(=O)N([C@H](C)CO)C[C@H](C)[C@H](CN(C)C(=O)C1CCCCC1)OCCCC[C@H](C)O2 | . | . | 0 | -1 | . | -1 | . | .
CCS(=O)(=O)Nc1ccc2c(c1)C(=O)N(C)C[C@H](OC)[C@H](C)CN(CC1CCCCC1)[C@@H](C)CO2 | . | . | 0 | -1 | . | 0 | . | .
CNc1ncnc2c1ncn2[C@@H]1O[C@H](CO)[C@@H](O)[C@H]1O | 8.4* | 6 | 0 | -8 | -1 | 3 | 0 | 1
Brc1cccc(Cn2ccc3ccc(-c4ccc5ccn(Cc6cccc(Br)c6)c5c4)cc32)c1 | -2 | . | . | . | . | . | . | .
O=c1c2ccccc2nc2ccc(N3CCOCC3)nn12 | 1 | 46 | . | . | ? | . | . | .
COc1ccccc1Nc1nc(-c2cccs2)cs1 | 8.4* | 62 | 0 | 52* | 22 | 4 | 5 | 7.4*
Cc1cc(C)c2c(n1)sc1c(N3CCN(CCO)CC3)ncnc12 | 8.5* | 11 | . | 2 | . | . | 7 | 1
N#Cc1c2ccc([N+](=O)[O-])cc2[n+]([O-])n1-c1ccccc1 | 8.5* | -90 | 0 | -24 | 13 | -3 | 13* | 8.9*
Cc1ccc(O)c(NC(=O)c2cc(-c3cccs3)on2)c1 | 13* | 122* | 0 | 52* | -12 | -3 | 21* | 6.8*
COc1cccc(NC(=O)CCC2CCN(C(=O)C3CC=CCC3)CC2)c1 (stereo not drawn) | 8.0* | -11 | 0 | -5 | 1 | -5 | -3 | 2
Cc1nc(-c2cc(C#N)c(Sc3ccc(Cl)cc3Cl)nc2C)cs1 | 10* | -3 | 0 | -3 | -2 | -4 | -1 | 0
COCCCNC(=O)CSc1nnc(-c2cccnc2)n1C1CCCCC1 | -4 | . | . | . | . | . | . | .

High-throughput results deposited in PubChem by several laboratories.
